In PubChem BioAssay (NCATS):
Results filed as inconclusive are left out. Active and inactive are the calls of the source. Calls follow the shape of the dose curve; as a rule, active = well fitted curve in the direction sought with a large enough effect; inconclusive = small, poorly fitted or top-dose-only effect, or another doubt; inactive = no such curve, though single readings can be large; an effect the other way counts as inactive or inconclusive.

How the values were obtained:
[1] = qHTS of pediatric cancer cell lines to identify multiple opportunities for drug repurposing: Primary screen for TC32 cells (AID 1347089); also: nearly all actives have a fitted effect of over 60% in size; also: potency is read from the fitted curve at half-maximal effect
Outline: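 Measured quantity: luminescence from CellTiter-Glo, reflecting metabolically active TC32 cells following 48 h of compound. Curves came straight from multi-point titrations, with 8 or 11 points in primary and 11 in confirmatory screening.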

[2] = qHTS of pediatric cancer cell lines to identify multiple opportunities for drug repurposing: Primary screen for DAOY cells (AID 1347090); also: nearly all actives have a fitted effect of over 55% in size; also: potency is read from the fitted curve at half-maximal effect
Outline: (§1)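 Eight- or eleven-point concentration series, 48 h treatment at 37 degrees C in growth media; readout CellTiter-Glo luminescence. Potency and efficacy were taken from the concentration-response curves.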

[3] = qHTS of pediatric cancer cell lines to identify multiple opportunities for drug repurposing: Primary screen for SJ-GBM2 cells (AID 1347091); also: potency is read from the fitted curve at half-maximal effect
Outline: as §1

[4] = qHTS of pediatric cancer cell lines to identify multiple opportunities for drug repurposing: Primary screen for A673 cells (AID 1347092); also: nearly all actives have a fitted effect of over 45% in size; also: potency is read from the fitted curve at half-maximal effect
Outline: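 Cells are plated, rested 5 h, dosed by pintool, incubated 48 h, then lysed with CellTiter-Glo and read by luminescence. DMSO is the neutral control; bortezomib at 2.3 uM final is the positive control.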

[5] = qHTS of pediatric cancer cell lines to identify multiple opportunities for drug repurposing: Primary screen for SK-N-MC cells (AID 1347093); also: potency is read from the fitted curve at half-maximal effect
Outline: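 Metabolically active cells were quantified by ATP-dependent luminescence (CellTiter-Glo, 15 min at room temperature) following 48 h treatment. Cells had been plated at 500-1,000 per well and settled for 5 h beforehand.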

[6] = qHTS of pediatric cancer cell lines to identify multiple opportunities for drug repurposing: Primary screen for BT-37 cells (AID 1347094); also: potency is read from the fitted curve at half-maximal effect
Outline: (§2)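 ATP-based luminescence (CellTiter-Glo) quantifies viability after a 48-hour exposure. Compounds are dosed across 8 or 11 final concentrations; DMSO and 2.3 µM bortezomib serve as controls.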

[7] = qHTS of pediatric cancer cell lines to identify multiple opportunities for drug repurposing: Primary screen for NB-EBc1 cells (AID 1347095); also: potency is read from the fitted curve at half-maximal effect
Outline: as §2

[8] = qHTS of pediatric cancer cell lines to identify multiple opportunities for drug repurposing: Primary screen for U-2 OS cells (AID 1347096); also: nearly all actives have a fitted effect of over 50% in size; also: potency is read from the fitted curve at half-maximal effect
Outline: (§3)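 Cells (500-1,000/well) in growth media were settled 5 h at 37 degrees C, then given compounds for 48 h. Viability was read as CellTiter-Glo luminescence. Primary runs used MIPE at 11 points (0.78 nM-46 µM) and NPC at 8 points (0.59 nM-46 µM); follow-ups used 11 points.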

[9] = qHTS of pediatric cancer cell lines to identify multiple opportunities for drug repurposing: Primary screen for Saos-2 cells (AID 1347097); also: nearly all actives have a fitted effect of over 40% in size; also: potency is read from the fitted curve at half-maximal effect
Outline: as §2

[10] = qHTS of pediatric cancer cell lines to identify multiple opportunities for drug repurposing: Primary screen for SK-N-SH cells (AID 1347098); also: nearly all actives have a fitted effect of over 65% in size; also: potency is read from the fitted curve at half-maximal effect
Outline: (§4)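 Cells (500-1,000/well) rested 5 h, then received compounds for 48 h; metabolically active cells were measured by CellTiter-Glo luminescence. Final concentrations spanned up to 46 µM (MIPE, 11-point) or 0.59 nM-46 µM (NPC, 8-point) in primary screens, 11-point in follow-ups.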

[11] = qHTS of pediatric cancer cell lines to identify multiple opportunities for drug repurposing: Primary screen for NB1643 cells (AID 1347099); also: nearly all actives have a fitted effect of over 50% in size; also: potency is read from the fitted curve at half-maximal effect
Outline: as §2

[12] = qHTS of pediatric cancer cell lines to identify multiple opportunities for drug repurposing: Primary screen for LAN-5 cells (AID 1347100); also: potency is read from the fitted curve at half-maximal effect
Outline: as §3

[13] = qHTS of pediatric cancer cell lines to identify multiple opportunities for drug repurposing: Primary screen for Rh18 cells (AID 1347102); also: nearly all actives have a fitted effect of over 65% in size; also: potency is read from the fitted curve at half-maximal effect
Outline: as §3

[14] = qHTS of pediatric cancer cell lines to identify multiple opportunities for drug repurposing: Primary screen for RD cells (AID 1347104); also: nearly all actives have a fitted effect of over 55% in size; also: potency is read from the fitted curve at half-maximal effect
Outline: as §2

[15] = qHTS of pediatric cancer cell lines to identify multiple opportunities for drug repurposing: Primary screen for MG 63 (6-TG R) cells (AID 1347105); also: nearly all actives have a fitted effect of over 50% in size; also: potency is read from the fitted curve at half-maximal effect
Outline: as §2

[16] = qHTS of pediatric cancer cell lines to identify multiple opportunities for drug repurposing: Primary screen for control Hh wild type fibroblast cells (AID 1347106);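 also: series mostly up to about 46 µM; a drop in luminescence marks cytotoxicity and a rise apparent proliferation; nearly all actives have a fitted effect of over 55% in size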
Outline: as §3

[17] = qHTS of pediatric cancer cell lines to identify multiple opportunities for drug repurposing: Primary screen for BT-12 cells (AID 1347101); also: nearly all actives have a fitted effect of over 25% in size
Outline: as §4

[18] = qHTS of pediatric cancer cell lines to identify multiple opportunities for drug repurposing: Primary screen for OHS-50 cells (AID 1347103); also: nearly all actives have a fitted effect of over 40% in size; also: potency is read from the fitted curve at half-maximal effect
Outline: as §4

Measured: Potency

C[C@@H]1C[C@H]2[C@@H]3CCC4=CC(=O)C=C[C@]4(C)[C@@]3(F)[C@@H](O)C[C@]2(C)[C@H]1C(=O)CO
not listed: [17] | [18]
inactive: all other assays above

CCC(C(=O)OCCN(CC)CC)c1ccccc1 (stereo not drawn)
active: [5] 23.7 µM
inactive: all other assays above

O=c1ccc2ccccc2o1
inactive: all assays above

CC(=O)Nc1c(I)cc(I)c(C(=O)O)c1I
not listed: [15]
inactive: all other assays above

CC(=O)[C@H]1CC[C@H]2[C@@H]3C[C@H](C)C4=CC(=O)CC[C@]4(C)[C@H]3[C@@H](O)C[C@]12C
not listed: [17] | [18]
inactive: all other assays above

C[C@H](O)C(=O)Nc1c(I)c(C(=O)NC(CO)CO)c(I)c(C(=O)NC(CO)CO)c1I
not listed: [17]
inactive: all other assays above

CCCCC(=O)O[C@]1(C(=O)CO)CC[C@H]2[C@@H]3CCC4=CC(=O)CC[C@]4(C)[C@H]3[C@@H](O)C[C@@]21C
not listed: [17] | [18]
inactive: all other assays above

C[C@]12C=CC(=O)C=C1[C@@H](F)C[C@@H]1[C@@H]2[C@@H](O)C[C@@]2(C)[C@H]1CC[C@]2(O)C(=O)CO
inactive: all assays above

Cc1c(C(C)C)c(=O)n(-c2ccccc2)n1C
not listed: [17]
inactive: all other assays above

CC(Cc1ccccc1)(NC(=O)CN)c1ccccc1 (stereo not drawn)
not listed: [18]
inactive: all other assays above

Nc1nc2ncc(CNc3ccc(C(=O)N[C@@H](CCC(=O)O)C(=O)O)cc3)nc2c(=O)[nH]1
inactive: all assays above

NC(=O)CC[C@@H]1NC(=O)[C@H](Cc2ccccc2)NC(=O)[C@H](Cc2ccc(O)cc2)NC(=O)CCSSC[C@@H](C(=O)N2CCC[C@H]2C(=O)N[C@@H](CCCN=C(N)N)C(=O)NCC(N)=O)NC(=O)[C@H](CC(N)=O)NC1=O
inactive: all assays above

COCc1c(C(C)C)nc(C(C)C)c(/C=C/[C@@H](O)C[C@@H](O)CC(=O)O)c1-c1ccc(F)cc1
inactive: [16]
active: [1] 1.49 µM | [2] 0.266 µM | [3] 0.237 µM | [4] 0.668 µM | [5] 1.19 µM | [6] 2.19 µM | [7] 1.68 µM | [8] 0.841 µM | [9] 0.106 µM | [10] 0.433 µM | [11] 1.5 µM | [12] 3.76 µM | [13] 0.473 µM | [18] 0.309 µM | [14] 1.68 µM | [15] 0.0841 µM

CC(=O)Oc1ccc(C(=C2CCCCC2)c2ccc(OC(C)=O)cc2)cc1
not listed: [17]
inactive: all other assays above

COc1cc(OC)cc(OC)c1
inactive: all assays above

CCC(=O)c1c(O)cc(O)cc1O
inactive: all assays above

CC(=O)OCC(=O)[C@@]1(O)[C@H](C)C[C@H]2[C@@H]3CCC4=CC(=O)C=C[C@]4(C)[C@@]3(F)[C@@H](O)C[C@@]21C
inactive: all assays above

CCCN1CCCC[C@H]1C(=O)Nc1c(C)cccc1C
inactive: all assays above

NC(CO)(CO)CO
inactive: all assays above

CC(C)(Oc1ccc(Cl)cc1)C(=O)O
inactive: all assays above

Cc1c(C(N)=O)cc([N+](=O)[O-])cc1[N+](=O)[O-]
inactive: all assays above

COC(=O)CCc1ccc(OCC(O)CNC(C)C)cc1 (stereo not drawn)
not listed: [17]
inactive: all other assays above

Cc1cc(=O)n(-c2ccccc2)n1C
inactive: all assays above

COc1cccc(OC)c1C(=O)N[C@@H]1C(=O)N2[C@@H]1SC(C)(C)[C@@H]2C(=O)O
not listed: [17]
inactive: all other assays above
